Activity calls are given as the source filed them. The calls were made as follows: active = hit-call score of the fitted dose curve at least 0.9, where 1 is the maximum; inactive = score below 0.9.
Tested on: not listed separately
Experiment: ATG_SREBP_CIS: Attagene CIS-FACTORIAL HepG2 Assay for human Sterol Regulatory Element Binding (SREBP) (AID 2282962)
Details: HepG2 Attagene cis-factorial SREBP reporter, mRNA; actives raise or lower the signal
Summary of the method: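 In this cis-format assay, HepG2 liver cells express reporters controlled by promoter elements responsive to native transcription factors. Exposure lasts 24 h; reporter mRNA fluorescence from capillary electrophoresis gives the signal, fitted bidirectionally against DMSO.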
In the case of `C[C@H]1C[C@@H]2[C@H]([C@@H](O)C[C@@]3(C)[C@H]2CC[C@]3(O)C(=O)CO)[C@@]2(C)C=CC(=O)C=C12`, the outcome is reported as “inactive”. With `COCCOCCOCCOCCOCCO` the outcome was “inactive”. With `O=C(O)CCCCC1CCSS1` (stereo not given) the outcome was “inactive”. For `C#C[C@]1(O)CC[C@H]2[C@@H]3CCC4=Cc5oncc5C[C@]4(C)[C@H]3CC[C@@]21C`, the AC50 was 14.8 µM (active). For `O=C(O)COCCN1CCN(C(c2ccccc2)c2ccc(Cl)cc2)CC1` (stereo not given), the outcome was “inactive”. For `CCCCN`, the outcome was “inactive”. With `COC(=O)Cc1cccc2ccccc12` the outcome was “inactive”. In the case of `O=Nc1ccc(Nc2ccccc2)cc1`, the AC50 is reported as 33.4 µM (active). In the case of `CC(C)=CCC[C@](C)(O)[C@@H]1CC=C(C)CC1`, the outcome is reported as “inactive”. With `CCN(CC)c1ccc2c(-c3ccccc3C(=O)O)c3ccc(=[N+](CC)CC)cc-3oc2c1` the AC50 was 26.9 µM (active). For `CC(=O)[O][Al][O]C(C)=O`, the outcome was “inactive”. For `Cc1cccc(Nc2ccccc2C(=O)O)c1C`, the outcome was “inactive”.

Biological target: Signal transducer and activator of transcription 3 (Homo sapiens) (UniProt P40763)
Sequence (P40763 whole entry, looked up): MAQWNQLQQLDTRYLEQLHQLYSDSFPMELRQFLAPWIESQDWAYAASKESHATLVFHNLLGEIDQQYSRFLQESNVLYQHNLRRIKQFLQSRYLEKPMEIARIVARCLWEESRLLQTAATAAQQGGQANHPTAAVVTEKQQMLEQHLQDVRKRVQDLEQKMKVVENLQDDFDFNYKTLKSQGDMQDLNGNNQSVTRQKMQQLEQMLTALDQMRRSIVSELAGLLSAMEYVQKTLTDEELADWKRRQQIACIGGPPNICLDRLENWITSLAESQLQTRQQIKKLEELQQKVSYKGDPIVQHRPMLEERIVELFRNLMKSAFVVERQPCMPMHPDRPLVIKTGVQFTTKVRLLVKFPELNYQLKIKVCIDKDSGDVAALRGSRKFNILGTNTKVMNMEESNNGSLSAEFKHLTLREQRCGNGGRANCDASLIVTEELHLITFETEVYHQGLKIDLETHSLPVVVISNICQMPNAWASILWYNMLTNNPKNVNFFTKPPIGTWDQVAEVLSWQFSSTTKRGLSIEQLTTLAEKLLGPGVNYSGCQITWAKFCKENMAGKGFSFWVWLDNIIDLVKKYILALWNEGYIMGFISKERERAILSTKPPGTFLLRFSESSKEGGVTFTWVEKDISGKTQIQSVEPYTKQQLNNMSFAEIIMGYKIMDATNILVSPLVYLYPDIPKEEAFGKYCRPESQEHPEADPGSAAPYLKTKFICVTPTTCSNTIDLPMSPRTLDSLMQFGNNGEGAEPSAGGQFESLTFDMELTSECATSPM
Experiment: ATG_STAT3_CIS: Attagene CIS-FACTORIAL HepG2 Assay for human Signal Transducer and Activator of Transcription 3 (STAT3) (AID 2282963)
Details: HepG2, Attagene cis-factorial STAT3 reporter transcription; actives raise or lower the signal
Summary of the method: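 Uses human liver HepG2 transiently carrying cis-regulated reporter transcription units. Following 24 h dosing, reporter mRNA induction was detected by RT-PCR and capillary electrophoresis, analysed bidirectionally versus DMSO.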
For `CCOc1ccccc1OCC`, the outcome was “inactive”. In the case of `c1ccc2[nH]ccc2c1`, the outcome is reported as “inactive”. In the case of `CC(=O)O[C@H](CC(=O)[O-])C[N+](C)(C)C`, the outcome is reported as “inactive”. In the case of `CCN(CC)c1ccc(C(=C2C=CC(=[N+](CC)CC)C=C2)c2ccc(S(=O)(=O)O)cc2S(=O)(=O)[O-])cc1`, the outcome is reported as “inactive”. For `CCCCCCCCCCCCCOS(=O)(=O)O`, the outcome was “inactive”. With `[Ca+2]` the outcome was “inactive”. With `c1cc(C(c2ccc(OCC3CO3)cc2)c2ccc(OCC3CO3)cc2)ccc1OCC1CO1` (stereo not given) the AC50 was 66.3 µM (active). With `CCn1c2ccccc2c2cc(N)ccc21` the outcome was “inactive”. In the case of `C=C[C@@H](C)CCC=C(C)C`, the outcome is reported as “inactive”. With `O=C(O)CN(CCN(CC(=O)O)CC(=O)O)CCN(CC(=O)O)CC(=O)O` the outcome was “inactive”. With `COC(=O)OC` the outcome was “inactive”. For `Cc1c(Cl)c(=O)oc2cc(O)ccc12`, the outcome was “inactive”. For `O=Cc1ccc(F)cc1`, the outcome was “inactive”. For `C=C(C)C(=O)O`, the outcome was “inactive”. With `CC(C)OP(=O)(CP(=O)(OC(C)C)OC(C)C)OC(C)C` the outcome was “inactive”. In the case of `CCCCOCCOCCOCCOCCO`, the outcome is reported as “inactive”. In the case of `COc1ccc(Nc2ccccc2)c(C)c1`, the outcome is reported as “inactive”. In the case of `CCCC(C)C=O` (stereo not given), the outcome is reported as “inactive”. With `CC(=O)Nc1ccccc1O` the outcome was “inactive”. For `COc1cc(C(C)(C)C)c(O)c(C(C)(C)C)c1`, the outcome was “inactive”. With `CCCC(=O)C(C)=O` the outcome was “inactive”. With `O=C(O)c1cn(C2CC2)c2cc(N3CCNCC3)c(F)cc2c1=O` the outcome was “inactive”. For `Cc1ccc2ccccc2n1`, the outcome was “inactive”. For `CC(C)=CCCC(C)=CCCC(C)=CCO`, the outcome was “inactive”. In the case of `O=C(Nc1ccccc1)c1cc([N+](=O)[O-])ccc1Cl`, the outcome is reported as “inactive”. With `N#Cc1ccccc1` the outcome was “inactive”. In the case of `C[C@H]1C[C@@H]2[C@H]([C@@H](O)C[C@@]3(C)[C@H]2CC[C@]3(O)C(=O)CO)[C@@]2(C)C=CC(=O)C=C12`, the outcome is reported as “inactive”. With `COCCOCCOCCOCCOCCO` the outcome was “inactive”. With `O=C(O)CCCCC1CCSS1` (stereo not given) the outcome was “inactive”. For `C#C[C@]1(O)CC[C@H]2[C@@H]3CCC4=Cc5oncc5C[C@]4(C)[C@H]3CC[C@@]21C`, the outcome was “inactive”. For `O=C(O)COCCN1CCN(C(c2ccccc2)c2ccc(Cl)cc2)CC1` (stereo not given), the outcome was “inactive”. In the case of `CCCCN`, the outcome is reported as “inactive”. For `COC(=O)Cc1cccc2ccccc12`, the outcome was “inactive”. With `O=Nc1ccc(Nc2ccccc2)cc1` the outcome was “inactive”. In the case of `CC(C)=CCC[C@](C)(O)[C@@H]1CC=C(C)CC1`, the outcome is reported as “inactive”. In the case of `CCN(CC)c1ccc2c(-c3ccccc3C(=O)O)c3ccc(=[N+](CC)CC)cc-3oc2c1`, the outcome is reported as “inactive”. In the case of `CC(=O)[O][Al][O]C(C)=O`, the outcome is reported as “inactive”. With `Cc1cccc(Nc2ccccc2C(=O)O)c1C` the outcome was “inactive”.

— PubChem BioAssay (EPA / NIEHS)
